Laboratory results: PubChem BioAssay (NCI)
This is part of a sample that, as a whole, favours compounds with a hit. Of some 79,000 tested, about 15% had one in any assay. Calls of active or inactive are those of the source. Rule as the data show it: active = growth inhibition above about 70%; inactive = the rest. Where a SMILES comes first, the peptide text is derived from it. [ ]: non-standard residue; d: D form. The star is where a group is joined. ξ: configuration not given here. Boc = CC(C)(C)OC(=O)*; ξV = CC(C)C(N)C(=O)O; OBn = c1ccc(CO*)cc1

Key:
[1] = NCI Yeast Anticancer Drug Screen. Data for the rad50 strain (AID 155);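 also: 0% = growth of vehicle-only cultures of the same strain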; settings: S. cerevisiae rad50 strain growth inhibition; at 50.0 µM; stronger effect = higher value
Method in brief: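 Cells are treated with compound, grown, and their growth is then scored against vehicle-only cultures of the same repair-deficient yeast strain.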

[2] = NCI Yeast Anticancer Drug Screen. Data for the mec2-1 strain (AID 157); settings: S. cerevisiae mec2-1 strain, at 50.0 µM, stronger effect = higher value
Method in brief: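 mec2-1 yeast strain, carrying an alteration in DNA damage repair or cell cycle control, was exposed to compounds; growth inhibition was measured relative to vehicle-treated controls.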

[3] = NCI Yeast Anticancer Drug Screen. Data for the sgs1 mgt1 strain (AID 161);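 also: 0% = growth of cultures given vehicle only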; settings: S. cerevisiae sgs1 mgt1 strain, at 50.0 µM, stronger effect = higher value
Method in brief: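 This yeast growth screen uses a strain with defined DNA-repair lesions; compound-treated growth is compared with vehicle-treated growth.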

[4] = NCI Yeast Anticancer Drug Screen. Data for the cln2 rad14 strain (AID 165);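 also: 0% = growth equal to vehicle treated cultures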; settings: S. cerevisiae cln2 rad14 strain, at 50.0 µM, stronger effect = higher value
Method in brief: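 Yeast carrying cln2 and rad14 alterations (cell cycle control and DNA damage repair) were exposed to compounds. Growth inhibition was measured against vehicle-treated controls.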

[5] = NCI Yeast Anticancer Drug Screen. Data for the bub3 strain (AID 167); settings: S. cerevisiae bub3 mutant strain, at 50.0 µM, stronger effect = higher value
Method in brief: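 Part of a panel of yeast mutants defective in DNA damage repair or cell cycle regulation. Each strain is grown with compound, and inhibition is calculated relative to solvent-treated cultures.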

[6] = NCI Yeast Anticancer Drug Screen. Data for the mlh1 rad18 strain (AID 175); settings: S. cerevisiae mlh1 rad18 strain growth inhibition; at 50.0 µM; stronger effect = higher value
Method in brief: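 Growth inhibition of the yeast strain was measured after compound exposure and expressed relative to vehicle-treated controls. The strain carries defined defects in DNA damage repair.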

Measured: growth inhibition

COC(=O)c1ccccc1CC1Cc2ccc3c(c2C1)CCC3 (stereo unspecified)
inactive: [1] -0.8% | [2] 5.45% | [3] -1.65% | [4] -31.6% | [5] 2.55% | [6] 13.7%

CCOCCOCCOc1c(Cl)cc(Cl)cc1Cl
inactive: [1] -6.65% | [2] 1.9% | [3] -7.35% | [4] -46% | [5] 30.2% | [6] -21.6%

C[N+]1(CSC(=O)c2ccccc2)CCCCC1
inactive: [1] 1.95% | [2] 11.5% | [3] 12.3% | [4] 1.6% | [5] -9.75% | [6] 24.9%

CCCCCCCNc1nc(N)nc(Cl)n1
inactive: [1] -0.15% | [2] -4.6% | [3] 5.75% | [4] 8.75% | [5] -9.4% | [6] 10.9%

COc1ccc(C(=O)C(C(=O)CCC(=O)Nc2cccc(Cl)c2)c2ccc(OC)cc2)cc1 (stereo unspecified)
inactive: [1] -25.1% | [2] -9.4% | [3] -20.2% | [4] -4.9% | [5] 0.5% | [6] -0.15%

O=[N+]([O-])c1ccc(S(=O)(=O)N(CCCBr)c2ccccc2)cc1
active: [3] 72.7% | [6] 74.3%
inactive: [1] 48.4% | [2] 42.6% | [4] 24.6% | [5] 44.5%

COC(=O)C(Cc1c[nH]c2ccccc12)NC(=O)c1ccccc1NC(=O)OCc1ccccc1 (stereo unspecified)
inactive: [1] 5.85% | [2] -13.1% | [3] 9.15% | [4] -14.1% | [5] 15.1% | [6] 7.65%

O=C(NO)Nc1ccc(Cl)cc1
inactive: [1] 12.2% | [2] 8.7% | [3] 2.95% | [4] -2.15% | [5] -9.2% | [6] 1.65%

COc1cc(/C=C2/C(=O)N(c3ccccc3)N=C2C)cc(OC)c1OC
inactive: [1] 12.6% | [2] -3.4% | [3] 24.1% | [4] 2.5% | [5] 11.6% | [6] 17.9%

COc1ccc(C(=O)OCc2ccccc2CN2CCCCC2)cc1
inactive: [1] -4.75% | [2] -7.25% | [3] 11.4% | [4] -16.3% | [5] -14.2% | [6] -5.6%

CCOC(=O)N/N=C(\C)c1ccc(OC)cc1
inactive: [1] 17.8% | [2] 21.9% | [3] 20.1% | [4] 11.3% | [5] 34.9% | [6] 19.1%

O=C(NSNc1ccccc1)c1ccccc1
inactive: [1] 0.8% | [2] -3% | [3] -7.6% | [4] -69.7% | [5] -0.6% | [6] -4.05%

O=S(=O)(OC12CCCCC1CN1CCCCC1C2)c1ccc(Br)cc1 (stereo unspecified)
inactive: [1] 14.6% | [2] 9.5% | [3] -4.1% | [4] -3.1% | [5] 3.7% | [6] 12.8%

CC(=O)Oc1cccc(OC(=O)Nc2ccc(C)c(NC(=O)Oc3cccc(OC(C)=O)c3)c2)c1
inactive: [1] 26.2% | [2] 22.6% | [3] 9.75% | [4] 19.3% | [5] -0.4% | [6] 34.5%

O=C1NC(=O)C(c2ccc(Cl)cc2)N1 (stereo unspecified)
inactive: [1] 0% | [2] -10.8% | [3] -6.3% | [4] -5.3% | [5] -3.75% | [6] -15.2%

CCN(CC)c1ccc2cc(C(=O)Nc3cccc4ccccc34)c(=N)oc2c1
inactive: [1] 14.4% | [2] 3.05% | [3] -10.2% | [4] -5.45% | [5] -25.9% | [6] -53.6%

O=C(NCCCl)Nc1[nH]c(=O)ncc1Cl
inactive: [1] -12.2% | [2] -13.2% | [3] -16.5% | [4] -30.6% | [5] -12.4% | [6] -3.15%

CN1C(NC(=O)C(C)(C)O)C(C)(C)C(C)(C)C1NC(=O)C(C)(C)O (stereo unspecified)
inactive: [1] 27.9% | [2] 2% | [3] 42.3% | [4] 6.8% | [5] 26.8% | [6] 29.6%

CCC(c1ccc(OC)cc1)C1NC(=S)NC1=O (stereo unspecified)
inactive: [1] 4.05% | [2] -30.1% | [3] 3.2% | [4] 6.45% | [5] 9.55% | [6] 11.6%

O=C(Nc1nc(C23CC4CC(CC(C4)C2)C3)cs1)c1cc2cc([N+](=O)[O-])ccc2oc1=O
inactive: [1] -12.7% | [2] -31.5% | [3] -14.8% | [4] -34.7% | [5] -15.2% | [6] -10.8%

Clc1ccc(C(Cl)(Cl)C(Cl)(Cl)Cl)cc1
inactive: [1] 6.65% | [2] 40.4% | [3] -2.15% | [4] -61.2% | [5] 40% | [6] 44.1%

Cc1ccnc2c1NC(=O)c1cccnc1N2C1CC1
inactive: [1] 2.35% | [2] -1.95% | [3] -8.6% | [4] -9.35% | [5] 6% | [6] 20.8%

CC(=O)OC1OCCCC1Cl (stereo unspecified)
inactive: [1] -8.95% | [2] -27.9% | [3] -7.75% | [4] -3.2% | [5] -30.8% | [6] 10.3%

N/C(=N\N=C\C1CC2C=CC1C2)NO (stereo unspecified)
inactive: [1] 5.3% | [2] -11.4% | [3] -9.8% | [4] -0.05% | [5] -16.6% | [6] -4.55%

OC1CCC2OC12 (stereo unspecified)
inactive: [1] 7.3% | [2] 0.55% | [3] 18.2% | [4] 0.4% | [5] -1.3% | [6] 2%

CCOC(=O)C1CN(CCc2ccccc2)CCC1=O (stereo unspecified)
inactive: [1] 30.9% | [2] -8.65% | [3] 32.1% | [4] 16.5% | [5] 42.8% | [6] 31.8%

CCCCc1c2c(nc3c1CCc1cc4cc5c(nc4nc1-3)-c1nc3c(c(CCCC)c1CC5)CCCC3)CCCC2
inactive: [1] 7.5% | [2] 24.9% | [3] 16.1% | [4] -45.7% | [5] 9.95% | [6] 29.4%

CCCCC(O)(CCC)CCCC
inactive: [1] -8.75% | [2] -6.95% | [3] 3.75% | [4] -36.9% | [5] -1.25% | [6] 2.55%

O=C(N/N=C\C(F)(F)F)c1ccncc1
inactive: [1] 0.85% | [2] -10.8% | [3] 4.65% | [4] -25% | [5] 1.5% | [6] 24.1%

Cc1ccccc1NC(=S)N1CCOCC1
inactive: [1] -4.55% | [2] 14.4% | [3] -10.8% | [4] -68.6% | [5] 14.2% | [6] -6.35%

CC(=O)OCC/C=C\CCCOC(C)=O
inactive: [1] 5.55% | [2] -2.7% | [3] -3% | [4] -1.75% | [5] 8.3% | [6] 3.65%

c1nnc2c3c4c(sc3ncn12)CCCC4
inactive: [1] 0.4% | [2] -5.05% | [3] 2.4% | [4] -24.7% | [5] -0.1% | [6] 4.55%

O=C(CCc1nnc2s/c(=C\c3ccccc3Cl)c(=O)n12)Nc1cc(Cl)ccc1Cl
inactive: [1] 2.9% | [2] -14.7% | [3] -36.8% | [4] -21.8% | [5] -4.8% | [6] -15.1%

O=C(Cn1c(=O)oc2ccc(C(=O)c3ccc(F)cc3)cc21)c1ccc([N+](=O)[O-])cc1
inactive: [1] -13.8% | [2] -36% | [3] -15.6% | [4] -24.6% | [5] -21.6% | [6] -14.8%

S=c1[nH]ncc(SCc2ccccc2)c1SCc1ccccc1
inactive: [1] 2.95% | [2] 2.85% | [3] -8.05% | [4] -15.1% | [5] 7.1% | [6] 7.55%

C=COS(=O)O
inactive: [1] -0.65% | [2] -3.45% | [3] -4.85% | [4] -6.7% | [5] 12.3% | [6] -0.15%

Cn1c(=O)c2c(nc(N(CCN(N=O)c3nc4c(c(=O)n(C)c(=O)n4C)n3C)N=O)n2C)n(C)c1=O
inactive: [1] -11% | [2] -4.35% | [3] -25.7% | [4] -0.3% | [5] -8.85% | [6] -0.65%

CC(C)C(NC(=O)OC(C)(C)C)C(=O)NCC(=O)OCc1ccccc1 (stereo unspecified) (Boc-[ξV]-Gly-OBn)
inactive: [1] -37.9% | [2] -36% | [3] 12.2% | [4] -3.3% | [5] -8.6% | [6] -21.6%

O=C(/C(=C\C(=O)c1cccs1)c1ccsc1)c1ccc(Br)cc1
inactive: [1] 1.2% | [2] -32% | [3] 11.2% | [4] -25.9% | [5] 14.5% | [6] -17.3%

O=C(NN1C(=O)CS(=O)(=O)C1c1ccc(C(F)(F)F)cc1)c1ccncc1 (stereo unspecified)
inactive: [1] -10.7% | [2] 2.2% | [3] 5.8% | [4] 8.8% | [5] 1.05% | [6] 7.75%

Cc1cc2nc3c(=O)[nH]c(=O)nc-3n(CCOC(=O)CCC(=O)O)c2cc1C
inactive: [1] -8.35% | [2] 9.45% | [3] 10.5% | [4] 0.2% | [5] 3.1% | [6] 3.95%
